# The list is not random: actives were taken first. Their share in the collection is about 3.5%.
# TEAD-YAP inh = TEAD-YAP interaction inhibition | 640,000 tested, 1.4% active | HEK-TIYL cells, TEAD-Gal4/YAP UAS-luciferase luminescence | inhibition, % at 9.12 µM; in the data active means inhibition above about 32%;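 further: 0% = median of test compound wells and 100% = reference inhibitor wells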
# FBW7 act = human FBW7 E3 ligase activation, primary screen | 650,000 tested, 0.13% active | Q969H0 | AlphaScreen FBW7–phospho-cyclin E peptide binding, activator screen | normalized activity (activation), % at 26.1 µM; in the data active means normalized activity above about 1.9%;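 further: purified mutant Fbw7 with reduced substrate affinity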
# MITF inh = blocks human microphthalmia-associated transcription factor | inhibition, % at 2.6 µM | AlphaScreen MITF homodimerization, bead proximity signal | O75030 | AID 1259374 | 650,000 tested, 0.91% active; in the data active means inhibition above about 50%;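 further: 0% = vehicle wells with protein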
# GPR151 activ = activates the human receptor GPR151 | activation, % at 11.2 µM | Q8TDV0 | AID 1508602 | 650,000 tested, 1% active | PathHunter beta-arrestin GPR151 cells, luminescence; in the data active means activation above about 4.9%;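 further: 0% = median of compound wells and 100% = cells with positive control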
# Target sequence (Q8TDV0 whole entry, looked up): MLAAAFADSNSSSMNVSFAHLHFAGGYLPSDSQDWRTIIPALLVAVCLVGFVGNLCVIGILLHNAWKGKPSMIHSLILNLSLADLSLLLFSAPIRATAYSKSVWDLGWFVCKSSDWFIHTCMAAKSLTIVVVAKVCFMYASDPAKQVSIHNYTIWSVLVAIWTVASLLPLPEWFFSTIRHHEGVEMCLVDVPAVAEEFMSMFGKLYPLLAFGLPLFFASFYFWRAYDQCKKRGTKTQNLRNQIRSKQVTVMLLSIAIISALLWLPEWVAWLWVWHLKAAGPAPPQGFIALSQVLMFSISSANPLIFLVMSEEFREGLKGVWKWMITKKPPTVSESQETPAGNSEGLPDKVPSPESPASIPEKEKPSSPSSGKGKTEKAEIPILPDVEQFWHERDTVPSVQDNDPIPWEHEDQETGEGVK
# GPR151 conf act = human GPR151 activation, confirmation screen; AID 1508609; 6,700 tested, under 10 active; GPR151 PathHunter beta-arrestin cells, luminescence, 90 min; % of EA-reagent control over plate median; shares compounds with GPR151 activ; activation, % at 11.2 µM;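 active means mean percent activation across replicates above the confirmation screen cutoff of 4.91%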
# GPR119 ag = GPR119 activation, counter-screen for GPR151 activators; shares compounds with GPR151 activ; activation, % at 11.2 µM; 6,700 tested, 0.3% active; GPR119 PathHunter beta-arrestin cells, luminescence, 90 min; 0 = compound-well median, 100 = enzyme-acceptor control;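 active means mean percent activation in the counterscreen above 29.09%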;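 further: counterscreen on off-target GPR119 to flag nonselective hits from the GPR151 activator screen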
# * marks the source's active call; other numbers are inactive results; x = no result given.
SMILES,TEAD-YAP inh,FBW7 act,MITF inh,GPR151 activ,GPR151 conf act,GPR119 ag
O=C(Nc1ccc(Br)cc1C(=O)O)c1cccc([N+](=O)[O-])c1,3.4,0.1,23.9,-3.1,x,x
COc1ccc(O)c(C(=O)CC(=O)c2ccccc2Cl)c1,14.7,0.0,-10.2,-3.3,x,x
O=C(CCc1c[nH]c2ccccc12)Nc1ccc2c(c1)CN(Cc1nccs1)CC2,3.2,0.0,12.2,0.3,x,x
CC(C)CCNC(=O)C1CC(=O)N(C2CCCCCC2)C1 (stereo not given),0.2,0.0,0.6,10.3*,0.3,2.0
CCCC(=O)NCc1ccc(OC)cc1,-14.7,-0.1,-2.0,1.4,x,x
COc1cc(C(=O)NNC(=O)c2cccc(Cl)c2)cc(OC)c1OC,5.2,0.0,0.3,4.1,x,x
CCOC(=O)N1CCN(C(=O)CN2C(=O)CC(C)(C)Sc3ccccc32)CC1,8.9,0.5,10.9,-0.7,x,x
N#Cc1ccc(COC(=O)c2ccccn2)cc1,7.3,-0.1,27.8,5.0*,-0.2,-5.3
CN(C)C1=C(Nc2ccc(Cl)c(Cl)c2)C(=O)c2ccccc2C1=O,-3.5,0.2,12.2,-0.6,x,x
Cc1ccccc1-n1c(=O)cc(NCCCn2ccnc2)[nH]c1=O,0.2,-0.3,8.5,13.6*,0.6,3.5
CNC(=O)C(=O)NCC(c1ccco1)S(=O)(=O)c1ccc(Cl)cc1 (stereo not given),17.8,0.5,10.8,5.2*,-0.9,-7.2
Nc1cccc(-c2nc3ccc(Cc4ccc5nc(-c6cccc(N)c6)[nH]c5c4)cc3[nH]2)c1,9.9,-0.1,4.8,7.0*,0.4,14.1
Cc1cc(C)c2nc(N3CCC(C(=O)N4CCC(N5CCCCC5)CC4)CC3)sc2c1,5.6,-0.1,-1.6,-0.4,x,x
O=S(=O)(NCC1CCCO1)c1ccc(-c2ccc(Cl)cc2)cc1 (stereo not given),-0.6,0.1,19.0,7.4*,0.9,-0.5
CCOC(=O)CSC1=C(C#N)C(c2ccco2)C(C(=O)Nc2ccccc2)=C(C)N1 (stereo not given),-7.8,1.2,-2.9,5.0*,0.6,-1.2
COc1cccc(NC(=O)c2ccc(CNc3c(NC4CCCC4)c(=O)c3=O)cc2)c1,-5.8,-0.1,-2.0,0.5,x,x
CC(C)(C)c1ccc(C(=O)On2c(-c3ccccc3F)nc3ccccc3c2=O)cc1,-0.3,-0.2,3.3,5.9*,1.2,13.6
CC(=O)Nc1cc(C(=O)c2ccccc2)ccc1N1CCOCC1,4.4,-0.2,-0.7,6.1*,0.7,-3.9
COc1ccc(CCNC(=O)C(=O)NCCCN2CCOCC2)cc1,-0.1,0.7,1.3,-1.9,x,x
CC1CCN(C(=O)c2ccc(S(=O)(=O)N3CCCC(O)C3)cc2)CC1 (stereo not given),1.1,1.5,6.1,0.0,x,x
COC(=O)c1c(NC(=O)CSc2nnc(N)s2)sc(C)c1C,1.0,-0.1,-1.6,0.9,x,x
Cc1cc(Nc2ccc(Oc3ccccc3)cc2)nc(Nc2cccnc2)n1,-8.3,0.3,12.4,-0.7,x,x
CC(=O)c1cccc(NC(=O)c2cnn3c(C(F)(F)F)cc(-c4ccco4)nc23)c1,3.9,-0.1,-8.9,5.1*,0.5,1.3
CCCOc1ccc(C(=O)N2CCOCC2)cc1,6.6,-0.4,-0.5,-0.8,x,x
CCS(=O)(=O)c1ncc(Cl)c(C(=O)Nc2ccccc2F)n1,-6.3,-0.1,-3.3,-0.3,x,x
SMILES,TEAD-YAP inh,FBW7 act,MITF inh,GPR151 activ,GPR151 conf act,GPR119 ag
O=c1c(-c2ccc(Cl)cc2)coc2cc(O)ccc12,16.3,0.0,3.5,-4.3,x,x
O=C(Nc1c[nH]c(=O)[nH]c1=O)c1cccc(C(=O)Nc2c[nH]c(=O)[nH]c2=O)c1,0.6,-0.5,10.6,0.5,x,x
CCn1c(=O)c(C(=O)NNC(=O)c2ccc([N+](=O)[O-])cc2)c(O)c2ccccc21,0.5,-0.1,7.0,20.5*,-0.1,-5.6
O=C(c1cncs1)N1CCOc2ccc(C(O)C3CCCCC3)cc2C1 (stereo not given),-1.6,0.1,0.6,-0.6,x,x
Cc1ccc2c(c1)CN(CCNC(=O)CCc1ccc(=O)[nH]n1)CC(C)O2 (stereo not given),-6.4,0.0,-6.6,5.3*,0.2,-0.1
COc1ccc(CCNC(=O)c2cccc(NCCN3CCOCC3)n2)cc1,3.8,-0.1,-4.0,-0.6,x,x
CC(C)(C)c1nnc(NC(=O)c2ccc([N+](=O)[O-])cc2)s1,-2.4,0.6,12.6,-0.1,x,x
COc1cc(C2NC(=O)NC(C)=C2C(C)=O)cc(Br)c1OCc1ccccc1 (stereo not given),-8.1,0.1,19.2,5.7*,1.9,10.2

# Source: PubChem BioAssay
